High-throughput results: PubChem, National Center for Advancing Translational Sciences (NCATS)
Pf growth 48h: Primary qHTS for delayed death inhibitors of the malarial parasite plastid, 48 hour incubation; P. falciparum luciferase growth in erythrocytes, 48 h; Potency, µM (titrated, usually from 28.7 µM), without a hit: at the highest dose activity change, negative = inhibition, most hits filed as inhibitors; 5.9% of 310,000 active; AID 504832, 2011
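Luminescence readout; reporter = integrated firefly luciferase in P. falciparum. RBC culture at 2% hematocrit, 0.1% parasitemia final, 37 C/5% CO2; decreased signal taken as growth inhibition.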
HCV inhibitor: qHTS Assay for Inhibitors of Hepatitis C Virus (HCV); Potency, µM (titrated, usually from 41.8 µM), for the others: top-dose activity change, negative = inhibition, usual class: inhibitors; Huh7.5.1 HCVcc-Cre infection, luciferase reporter, 44 h; 3.4% of 340,000 active
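Seed cells (1,000/well) for 4 h; treat with compound and infect with HCVcc-Cre, moi about 0.5. Incubate 44 h, then detect luciferase activity.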
AmpC detergent: qHTS Inhibitors of AmpC Beta-Lactamase (assay with detergent); AmpC hydrolysis of nitrocefin, absorbance 480 nm, 0.01% Triton; Potency, µM (top dose mostly 114 µM), for inactives: at the highest dose activity change, negative = inhibition, actives largely listed as inhibitors; 0.041% of 370,000 active;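 also: 0% = no-compound wells and -100% = no-enzyme wells; nearly all actives have a fitted effect of over 25% in size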
Target sequence (P00811 whole entry, looked up): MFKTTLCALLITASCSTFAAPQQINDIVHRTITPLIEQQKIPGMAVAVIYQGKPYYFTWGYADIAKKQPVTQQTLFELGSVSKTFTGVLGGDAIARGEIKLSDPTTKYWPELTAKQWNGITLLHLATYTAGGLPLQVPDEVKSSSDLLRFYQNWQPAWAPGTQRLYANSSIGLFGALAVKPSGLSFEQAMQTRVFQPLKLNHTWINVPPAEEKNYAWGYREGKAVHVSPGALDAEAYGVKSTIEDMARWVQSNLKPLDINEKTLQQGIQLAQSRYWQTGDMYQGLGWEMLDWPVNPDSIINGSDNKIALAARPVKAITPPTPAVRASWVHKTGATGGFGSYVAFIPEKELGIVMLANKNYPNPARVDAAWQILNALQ
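20 mM phosphate pH 7.0 + 0.01% (detergent screen) or 0.0001% Triton X-100; 5.3 nM AmpC reagent; cpd preinc 15 min RT; nitrocefin (800 uM stock) to start; A480 q20 s × 4 min; Activity was normalised to no-enzyme and no-compound control wells.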
AmpC inh no detg: qHTS Inhibitors of AmpC Beta-Lactamase (assay without detergent); AmpC nitrocefin hydrolysis, absorbance 480 nm, 0.0001% Triton; 0.52% of 330,000 active; P00811; Potency, µM (doses to about 57.1 µM), inactives show top-dose activity change, negative = inhibition, most hits filed as inhibitors;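 also: plate controls were no compound for no effect and no enzyme for full effect; nearly all actives have a fitted effect of over 20% in size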
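20 mM phosphate pH 7.0 + 0.01% (detergent screen) or 0.0001% Triton X-100; 5.3 nM AmpC reagent; cpd preinc 15 min RT; nitrocefin (800 uM stock) to start; A480 q20 s × 4 min; Activity was normalised to no-enzyme and no-compound control wells.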
AMA1 RON2 block: qHTS for Inhibitors of AMA1-RON; Towards Development of Antimalarial Drug Lead: Primary Screen; Plasmodium falciparum AMA1 (3D7) - RON2 peptide interaction; AlphaScreen AMA1-biotinylated RON2 peptide binding; Potency, µM (doses to about 58.2 µM), inactives show at the highest dose activity change, negative = inhibition, actives largely listed as inhibitors; 0.2% of 360,000 active; AID 720542, 2013;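 also: 0% = vehicle wells and -100% = peptide control; nearly all actives have a fitted effect of over 45% in size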
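AMA1 (3D7) with his tag at 25 nM final met compounds first, then biotinylated RON2 peptide at 25 nM; detection used donor plus acceptor beads, 10 µg/mL apiece, read by AlphaScreen after 30 min at room temperature.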
Pf growth 96h: Primary qHTS for delayed death inhibitors of the malarial parasite plastid, 96 hour incubation. P. falciparum luciferase reporter growth, 96 h. Potency, µM (doses to about 28.7 µM), for the others: top-dose activity change, negative = inhibition, most hits filed as inhibitors. 6.9% of 320,000 active. AID 504834, 2011
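Readout is luminescence from an integrated firefly luciferase in P. falciparum. Red cells, 2% hematocrit and 0.05% parasitemia final, were cultured with compound through two parasite generations (96 hours) at 37 C, 5% CO2.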
The depositor's hits bear a star; ? = inconclusive; nt = no result given; [ ] = another dose, or the depositor's remark. In the library only some 11% were active in any assay of this set; here they are far more common. Calls follow the shape of the dose curve; as a rule, active = well fitted curve in the direction sought with a large enough effect; inconclusive = small, poorly fitted or top-dose-only effect, or another doubt; inactive = no such curve, though single readings can be large; an effect the other way counts as inactive or inconclusive. Unless noted, % is scaled to controls: 0 for no effect and ±100 for the full control effect; potency is read from the fitted curve at half-maximal effect.

SMILES | Pf growth 48h | HCV inhibitor | AmpC detergent | AmpC inh no detg | AMA1 RON2 block | Pf growth 96h
Fc1ccc(CNc2ncnc3c2c(-c2ccccc2)cn3-c2ccccc2)cc1 | nt | nt | 11% | nt | nt | nt
Cc1ccc(NC(=O)c2ccc(S(=O)(=O)N3CC(C)CC(C)C3)cc2)cc1S(=O)(=O)N1CCOCC1 (stereo unspecified) | nt | 7.9µM* | nt | nt | -7% | nt
CCN(CC)S(=O)(=O)c1cc(NC(=O)C2CCN(c3ncnc4sc(C)c(C)c34)CC2)ccc1Cl | 12µM* | 6.3µM* | -11% | -15% | -7% | 5.2µM*
COc1cc2ccccc2cc1C(=O)Nc1ccc(Cc2ccncc2)cc1 | nt | 10µM* | -12% | 30% | -10% | 4.1µM*
Cc1nc(-c2ccccc2)nn1-c1ccc([N+](=O)[O-])cc1 | nt | -2% | nt | nt | -8% | nt
CCCCCn1c(CN2CCN(Cc3ccccc3)CC2)nc2c1c(=O)n(C)c(=O)n2C | 8.3µM* | -15% | -10% | 146% | 18% | ?
Cc1cc2c(cc3c(SCC(=O)Nc4cccc(Cl)c4C)nnc(C)n32)o1 | nt | nt | -8% | nt | nt | nt
COc1ccc(CNC(=O)Nc2cn(CC(C)C)c(=O)c3ccccc23)cc1 | nt | nt | 14% | nt | nt | nt
O=C(C1=C[C@@H](c2csc3ccccc23)C[C@@H](OCc2ccc(CO)cc2)O1)N1CCN(Cc2ccccc2)CC1 | ? | ? | 8% | 77% | -27% | 5.2µM*
O=C(C1CCC1)N(CCc1ccccc1)Cc1nc2ccccc2c(=O)[nH]1 | ? | 12% | -10% | -7% | 54% | 5%
CCc1ccc(CN2CCC(n3nccc3NC(=O)c3ccccc3OC)CC2)o1 | nt | nt | nt | nt | -7% | nt
NC(CO)(CO)CO | 6% | nt | nt | nt | nt | -20%
O=C(NCc1cccnc1)C1CCN(Cc2cc3ccccc3n2Cc2cccc(Cl)c2)CC1 | nt | nt | -3% | nt | nt | nt
C[C@H](CO)N1C[C@H](C)[C@@H](CN(C)C(=O)Nc2ccccc2)Oc2c(NS(=O)(=O)c3cn(C)cn3)cccc2C1=O | nt | 23% | nt | -5% | 25% | nt
CCN1C(=O)[C@H]2[C@@H](c3ccc(-c4ccccc4)cc3)N3CCCC[C@@]3(C(=O)OC)[C@H]2C1=O | 10µM* | 4% | -10% | 115% | -11% | ?
CCN(CC)S(=O)(=O)c1cccc(C(=O)Nc2ccc(Cl)cn2)c1 | 31% | 3.5µM* | ? | -14% | 38% | 17%
CCCC1CC(C(=O)NC(C(C)Cl)C2OC(SC)C(O)C(O)C2O)N(C)C1 (stereo unspecified) | 0.083µM* | -18% | -10% | 37% | -5% | 0.0029µM*
O=S(=O)(c1ccc(OCC(O)CN2CCN(c3ccc(F)cc3)CC2)cc1)N1CCOCC1 (stereo unspecified) | 0% | -24% | ? | 86% | -2% | 9.3µM*
COc1ccc(NC(=O)CSc2nc3ccccc3cc2Cc2ccccc2)cc1 | ? | -11% | -6% | -25% | -2% | ?
COc1ccc(NC(=O)c2ccc(Cl)c(S(=O)(=O)NCC3CCCO3)c2)c(OC)c1 (stereo unspecified) | ? | ? | ? | -21% | -6% | 12µM*
CC(C)CNC(=O)CSc1ccc(S(=O)(=O)N(C)C2CCCCC2)cn1 | 9.3µM* | 10% | 0% | 4% | 0% | -13%
CCOc1ccc(NC(=O)c2cn(-c3ccc(OCC)cc3)c(=O)c3cc(OC)c(OC)cc23)cc1 | ? | -21% | -2% | 121% | 2% | 3.3µM*
O=C(Nc1cccc(S(=O)(=O)Nc2ccc(Cl)cc2)c1)c1cc2c(s1)CCCC2 | 31% | 11µM* | -2% | -19% | -4% | ?
COC(=O)c1cccc(Cn2cc([N+](=O)[O-])cn2)c1 | -11% | nt | -14% | -22% | nt | 3.7µM*
O=C1N/C(=C\c2ccc(O)cc2)C(=O)c2ccccc21 | ? | 11µM* | -4% | -7% | -1% | 37%
SMILES | Pf growth 48h | HCV inhibitor | AmpC detergent | AmpC inh no detg | AMA1 RON2 block | Pf growth 96h
Cc1ccc2nc(N3CCN(S(=O)(=O)c4ccc5c(c4)OCCO5)CC3)c(C#N)cc2c1 | -15% | 14µM* | 3% | -26% | 11% | -16%
COc1ccc(N2C(=O)c3cc4ccccc4cc3C2=O)cc1 | 1% | 5% | -10% | -10% | -8% | 10µM*
COc1ccccc1NC(=S)N(Cc1ccco1)Cc1cc2cc(C)cc(C)c2[nH]c1=O | 3.3µM* | ? | ? | -32% | 7% | -17%
O=C(Nc1ccccc1F)C1(c2ccccc2)CC1(Cl)Cl (stereo unspecified) | ? | -1% | -4% | -28% | 6% | ?
O=C(NNC(=S)NC(=O)c1ccccc1Cl)c1cccc([N+](=O)[O-])c1 | nt | ? | -9% | -25% | 68% | 2%
C[C@H](CO)N1C[C@H](C)[C@@H](CN(C)C(=O)Nc2ccc(C(F)(F)F)cc2)Oc2ccc(NS(=O)(=O)c3ccc(F)cc3)cc2C1=O | nt | -22% | nt | 194% | -2% | nt
NC(=O)c1ccc(Cn2c(C(=O)c3cc(Cl)c(N)c(Cl)c3)c3ccccc3[n+]2[O-])cc1 | ? | -2% | -3% | -12% | 4% | ?
CCC(C)(C)NC(=O)C(c1ccc(OC)cc1)N(Cc1ccc(OC)cc1)C(=O)CCC(=O)Nc1cc(C)on1 (stereo unspecified) | ? | 11% | -8% | -2% | 18% | 3%
COc1ccccc1NC(=O)c1ccc(-c2ccccc2[N+](=O)[O-])o1 | 34% | 11µM* | 0% | ? | -17% | 10%
COc1ccc(C2NC(c3ccc(OC)cc3)C(c3ccccc3)C(=O)C2c2ccccc2)cc1 (stereo unspecified) | 12µM* | -12% | -7% | -16% | -18% | 10µM*
CCC(C)Nc1nc2c(c(=O)n(C)c(=O)n2C)n1Cc1ccc(F)cc1 (stereo unspecified) | -14% | -13% | ? | 8% | 4% | -1%[5.75 µM]
CN(C)c1ccc(C=c2c3ccccc3n3c2cc(-c2ccc(Cl)cc2)[n+]3C)cc1 | nt | ? | nt | nt | 18µM* | nt
CCOC(=O)C(C)NC(=O)c1c2c(nc3ccccc13)C(=O)N(C1CCCCC1)C2 (stereo unspecified) | nt | nt | 20% | nt | nt | nt
Cc1cc(N2C(=O)c3ccc(C(=O)Nc4ccc(CC(=O)O)cc4)cc3C2=O)no1 | -10% | 22% | ? | 0% | -6% | 1.9µM*
CCCCNC(=S)NCC(c1ccccc1)c1c[nH]c2ccccc12 (stereo unspecified) | ? | ? | 3% | -46% | 4% | ?
CC1=NN(c2ccccc2)C(=O)/C1=C/c1cn(C)c2ccccc12 | ? | -11% | 11% | -11% | ? | 7.4µM*
